Data taken from PubChem BioAssay AID1159506 (National Center for Advancing Translational Sciences (NCATS), 2015).
The full ranking holds about 59,000 sequences; the median of the read-out is about -0.00055, and the lowest 2% start at about -2. The full list was thinned out, with the lowest values kept by preference.

Test: Identification of proteins required for the processing of the EWS-FLI1 nascent transcript;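 note: robust z of luciferase light less the median z of siRNAs with the same seed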
Details: TC32 Ewing sarcoma NR0B1-luc vs CMV-luc (EWS-FLI1 target promoter against control promoter), 48 h; screened at 20 nM (by protocol)
In short: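 TC32 Ewing sarcoma cells carrying NR0B1-promoter or CMV-promoter luciferase reporters were reverse-transfected with single siRNAs at 20 nM, three per gene genome-wide. Luminescence was read after 48 h and normalized to non-targeting controls.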

Row | Sequence | seed-corrected z-score
1 | AUAUGUUCAAGGUGAUUCG against OR6K2 | -0.456
2 | UACGUUAGUUUUGACACGC against RALY | -0.653
3 | UCAGGAUCAUGAGUAGGCG against DEPDC5 | 1.12
4 | AGAUGUGAUAGUGCUCUGG against TMEM52B | -2.02
5 | UCUGGAGUUCUCAUUAGAC against IRF7 | 0.205
6 | UUAGGUAACGGAAACGGGC against LDHC | 0.562
7 | UACAGCAUCGUCUUCUACC against TMEM246 | 0.565
8 | UACGAUAUUGUUGCUACAG against SLIT2 | -0.0537
9 | UGCUAUAGCACCAACAGCC against CLCN5 | -2.8
10 | UCCCAAGUCGCUCAAGUUC against LOC389834 | 0.29
11 | UGAUUGCAGAUGAUGAUCC against VHLL | -0.39
12 | UUUCAGCUAAUGCAUUUUG against VIP | -3.11
13 | UUUUGGUCACUUCAAAUUC against MYDGF | -2.17
14 | UAUCUAGCAGCUCUCCCAG against AMHR2 | 0.151
15 | AAAGCGAGUUUUCUCAUCC against COPA | -4.21
16 | UUCUUCAACCUUGAGGCGG against SNAPC5 | 0.755
17 | UAUGAUGGAGGCGUAGUUC against MYCL | 0.678
18 | AUAGUCAGCUGUGCUCUGC against FLJ16423 | -0.343
19 | UUUUGGACAGGACCGUUGG against SEC24A | 0.282
20 | UACCGUGACAAAAUAAGUG against LOC728175 | 0.818
21 | AUGAGUUUAAAGUACAAAG against TBC1D3G | -0.961
22 | UUUAGUUCCUGAUCGAAAG against ZNF800 | 1.28
23 | AAAUGUACCAAUACGUAGU against TMEM107 | -2.13

Row | Sequence | seed-corrected z-score
24 | UAAUUGAGUUUCUAAAGUG against CDKAL1 | -0.809
25 | UCUGGUGGUGGUCUGAGUC against ZFP64 | -3.19
26 | UGUUUCUCUGACUUGAGUG against IFI27L2 | -2.28
27 | UUGGUUAUUCGAAGAGCUG against ME1 | -0.246
28 | UAGAUGCUCAGGGAUCACC against AS3MT | 1.06
29 | AUUCAUAGAAGUAUUCUGC against WIF1 | -0.598
30 | UAAAGUACAGCUCGGUUUG against OOSP2 | 0.436
31 | UACAGGCUAAAUACACUCC against ANAPC13 | -2.73
32 | UCCAUAGCAGGAUUAUUGC against ACSL4 | -4.37
33 | UUCUUCUAAAACAUCCUCG against GLE1 | -0.174
34 | UAUAGUUACAUGACUGCUG against SNU13 | -6.52
35 | UAAGCUUUUAUUGUGAAUG against GRP | -2.97
36 | UAAAGUAAAGAUGUCUUCC against NPIPA1 | 0.0914
37 | GUCUCUGGUACCUGUGUGC against LOC440300 | -0.25
38 | UAUUUUGCAAUAUCUUCUC against SLU7 | -0.229
39 | UCCGGAAUGUCGAUGCCCU against DUX5 | -0.471
40 | AAUGAAGGAACCAUUGCCC against IL18BP | 1.21
41 | AUAGUUGACAUUCCGAACC against CDK5RAP3 | 0.941
42 | UUAGAUCCAUGCUAUAAGC against PMS2P12 | -0.142
43 | UUUAUCAUUAGGGCUAGGG against DHRS4L1 | 0.864
44 | UUUAGAGGGACUCUUGUUU against HMGA2 | -1.74
45 | AAUUUAUUCCAAACUUGUC against ME3 | -2.03
46 | AAAGCUGCAACUGCCUCCC against C2orf48 | -2.61

Row | Sequence | seed-corrected z-score
47 | UCUGGAAUUUGGGUUGAUG against C1orf105 | -0.114
48 | UCACUUCCUAUUCCCAUGG against PALM3 | -1.4
49 | UUCCAUAGUAGUAGGAUCU against TMEM14B | 0.134
50 | UCUAGAUCAUGAAUGCUCC against ZNF25 | 1.08
51 | UGUCCAUAAACAGUAAAGG against ZNF30 | -2.51
52 | UGACGUACAGGUUAGCAUC against ELAVL3 | 0.583
53 | AUUGGAGAGAGGUUCAUUC against YWHAH | -0.058
54 | UAACUGAAUGGCAUCCCGG against C6orf226 | 0.21
55 | UUCUUUAACUUUAUGCUCC against RAI2 | 0.273
56 | UUAGGGUCCCUCAUCUUCA against LOXL4 | 0.627
57 | UUGGACAUGAUGAAAUUCC against EML3 | 0.0247
58 | UAUGGUGUUGAGCUCAGCG against SLC12A3 | 0.228
59 | UUGGUUCCAUUGUAGGUCU against TSPAN3 | -0.422
60 | UGAAGGGAUAGUUUCUCUG against FZD10-AS1 | -0.829
61 | AAUACGAUGACAAUAAGGC against FAM200A | -0.251
62 | UUAUUUUGAAUAGCCUUCC against SERBP1 | 1.09
63 | UCAGCUUCUACUCCGGUCU against DAPP1 | -1.25
64 | UUCUGAACCUUCGCAGUGC against PPP1R3B | 0.0534
65 | UUGGCGUUCAUAAGCCGCC against PTRH1 | 0.961
66 | UCCUUUGAUAGCCUCUUCG against ELAVL3 | -0.214
67 | UUCAGCACCACGCAGUUGC against C12orf65 | 0.924
68 | AAAGUCACGUUUUCCGCGC against RGS14 | 0.981
69 | UGAAUGCUGAGAACUGUGC against PAPPA2 | -0.138

Row | Sequence | seed-corrected z-score
70 | UCUUGAACCGGAUCGAUGC against TTLL9 | -0.369
71 | UGAGUGUAGAGCAGCCACU against NEU2 | -2.8
72 | UAAGAAAAUAGGGAGGCCG against H1F0 | 0.96
73 | UAUGGGUUUGUUAAAAGGC against FUT6 | -0.26
74 | UCUCUUUAUGCAGCUGACA against LTF | -2.1
75 | UAUAUCAAAAUCCACUCGC against NDUFAF6 | 1.27
76 | UGAUGAGCGAGAAGGUACC against DLL4 | 1.41
77 | UGUGGACAAGGUCUAGGGC against LOC401317 | -2.18
78 | AUACUGCCGAUAUAUCAGC against AP4S1 | -0.442
79 | UCCUUGUAGAGCUUGAUGG against TOP3B | 1.26
80 | UGAUCUUAUAGUAAUCAGG against BRD4 | -2.52
81 | UCUUAUGUAAUUGUUCCUC against KANSL1 | 0.324
82 | UGAUAUAUAACUUAGAUGG against VWA9 | -12.6
83 | UGGUCAAUCUGUUCAAUGG against C16orf70 | -13.9
84 | UUCGAUGAACUUCUUUUGC against BROX | 1.04
85 | ACACUGACAAAUGUUAGGC against VWDE | -2.22
86 | UCGCUUCCCAGAAUUGCUG against GPR65 | 1.15
87 | AAUGUUGUAGUUGAUUAGC against CCDC178 | -0.836
88 | UACGCUCCAACCAUCAUAG against KIAA0368 | -0.0559
89 | AAUAUCAAUACGAUCUCUG against SNAP23 | -0.225
90 | UUGAGGUCAAUUUCGGCUG against H2AFY2 | -0.937
91 | UCAGCUAACUCUGUCUCUG against SNX19P3 | -0.302
92 | UUAGCUGCGUCAGAUAUCG against RPS6KA2 | -2.67

Row | Sequence | seed-corrected z-score
93 | AAAUCGUUAGUUGAGGAGC against USP53 | 0.292
94 | UCAUUGAAGUGCUUAGUGG against RASGRF1 | -0.277
95 | UUCUGUUCUACCUCGCUUC against WDR60 | -1.36
96 | AAAGCUCUUCUAAUGAUAG against CMPK2 | 1.05
97 | UGUAUAGAAAAAUUCACGC against CRY1 | 0.235
98 | AACUGGAUAGGAGGACUGC against HSF5 | -0.327
99 | UUGCUGAACGCGAUGAUCU against PRDX2 | 0.201
100 | AUACUUGUACAAUCGGUGC against DIDO1 | 0.123
101 | UGAUGUUUCGCAGGCACCG against CRHR1 | 0.0226
102 | AAAAUGAGAACGUAAAGUC against VN1R5 | -0.139
103 | UUAACUGCUAGUGUAUUGG against TCP1 | -1.18
104 | UAGACUGUCACGUUGUAUG against SEZ6L | 0.278
105 | UUUCGCAGUUGUAAGACCG against CROCCP3 | 0.0641
106 | CUUGUAGCUUCUCUACAUC against LOC441347 | -0.389
107 | AAACCUAUUCCUUCCAUUU against ARL6IP5 | 0.0394
108 | UAUGUGGUUAGUCCGUGUG against GTF3C1 | 0.362
109 | UUAUAUUCAUCCUUGUGAC against CRKL | 0.239
110 | UCUCGGUCGAUGAAGUACC against KCTD7 | -3.05
111 | UUACGUUCUUGAAAGGCGG against IARS | 1.47
112 | AAUGCAACCACAGCUAUCC against THNSL1 | 0.294
113 | AUACUUGCAAACAAACUCC against RREB1 | -1.3
114 | UUUGUAAGGUUGCUGAUCG against CLIP1 | 0.221
115 | CACGUGGCUAUUGUGGAAC against COX6A2 | -1.45

Row | Sequence | seed-corrected z-score
116 | AAGCUUGUAAGUAUAGACG against SF3B3 | -2.14
117 | UAACUUACUGAGAAUCGGC against LCP2 | -1.05
118 | UGUGGGAAAGCAGGUAUCU against ZNF815P | -1.11
119 | UAUCCUAAAAUCGCUGUUG against ARNTL2 | -0.114
120 | UCACAAACCACGUUACACG against PABPC3 | -0.495
121 | UACAUAGCAAACAUGACCG against ATL2 | -0.859
122 | UCAAGGACCAGGCCGUUUU against ALG1L3P | 1.09
123 | ACAGCACCUAGCAUGAUUG against HIGD1B | 1.03
124 | AUCUGCAUAAACUCCACGC against SCGN | -2.24
125 | UUCGUGAAAGGAUCUGCUG against FRMD4B | -0.649
126 | UUGUUGGACAGUUGAAUCG against SEC62 | 0.834
127 | UCGCUGAUCAGCAUGACCU against ITFG2 | -0.4
128 | ACCUUGACCAGAAAGCUGC against C20orf27 | -0.672
129 | UGUAAUUAUACCAAUGUAG against EEF1B2P5 | -2.11
130 | UUCAAAGUAUCGUUCUUUC against PANX3 | 1.35
131 | AGGUCUUCAAAUACCGUUG against LACTB2 | -2.32
132 | UAGAAUUUCUCGUACAACC against RALGPS1 | 0.75
133 | UUGUGAACUACUUCUAUCC against AKNA | 0.00206
